Laboratory results reported in PubChem BioAssay AID463173 (ICCB-Longwood Screening Facility, Harvard Medical School, 2010).
The campaign covered roughly 52,000 compounds. About 4,300 (8.3%) were called active. Many of the other results were omitted from the sample, so actives are more common in it than they were. Values without a mark were called inactive. Rule as the data show it: active = survival mostly below about 52% (no sharp cut-off); inactive = mostly above about 56%.

test system: DeltatarO mutant; test: S. aureus survival, RN4220 and DeltatarO strains – OD600, teichoic acid synthesis inhibitors, primary screen (AID 463173); details: S. aureus RN4220 wild type/DeltatarO growth, OD600, 18 h, hits give low values, screened at 18.75 µg/mL (by protocol)

Compound | survival
CC(=O)N1CCN(CCN2C(=O)C3C4c5ccccc5C(c5ccccc54)C3C2=O)CC1 (stereo not drawn) | 94%
CC(=O)c1cccc(NC(=O)CSc2nc3c(=O)n(C)c(=O)n(C)c3n2C)c1 | 79%
O=C1CC(c2ccc(Br)cc2)c2c(ccc3ccccc23)N1 (stereo not drawn) | 32% (active)
CC(CCc1ccccc1)NC(=O)Cn1c(=O)nc(-c2ccccc2)c2ccccc21 (stereo not drawn) | 99%
Cc1cccc(N(C)c2ccc3cc(S(=O)(=O)N4CCCC4)ccc3n2)c1 | 96%
Cc1ccccc1NC(=O)c1ccc2nc(Cc3ccccc3)oc2c1 | 102%
COc1ccccc1OCCn1c(NC(=O)c2ccc(Cl)cc2)nc2ccccc21 | 45% (active)
CCOC(=O)c1ccc(NC(=O)CC(C)n2nc(C)cc2C)cc1 (stereo not drawn) | 124%
Cc1ccc(NC(=O)CSc2c3c(nc4ccccc24)CCCC3)cc1F | 30% (active)
COc1ccccc1CNC(=O)c1ccc2c(c1)CCN2S(=O)(=O)c1ccccc1 | 43% (active)
COc1ccccc1C(=O)NCCn1cc(SCC(=O)Nc2ccccc2F)c2ccccc21 | 55%
N#C/C(=C\c1ccc(Cl)cc1Cl)c1nc(-c2cccc(Cl)c2)cs1 | 79%
O=C(CC1N=C2c3ccccc3N=C(SCc3ccccc3Cl)N2C1=O)NCc1cccs1 (stereo not drawn) | 66%
c1ccc(Cc2nnc(SCc3nc(-c4cccs4)no3)n2-c2ccccc2)cc1 | 56%
COc1cc(OC)cc(C(=O)Nc2ccc3nc(N4CCC(C)CC4)cc(C)c3c2)c1 | 51%
Cc1ccc(-c2nnc(Nc3ccccc3)c3ccccc23)cc1S(=O)(=O)N1CCN(C)CC1 | 86%
COc1cccc(NC(=O)Cn2c(=O)n(CC(=O)NCCc3ccccc3)c(=O)c3sccc32)c1 | 45% (active)
COC(=O)c1ccc(-n2c(CCC(=O)O)ccc2-c2ccc(C)cc2)cc1 | 49%
CC(C)NC(=O)C1CCC(Cn2c(=O)c3sccc3n(CC(=O)Nc3ccccc3)c2=O)CC1 (stereo not drawn) | 74%
O=c1cc(O)c2ccccc2[nH]1 | 75%
O=C(Nc1sc2c(c1C(=O)c1ccccc1)CCCC2)c1ccco1 | 73%
COc1ccc(NC(c2ccc(F)cc2)c2nnc(-c3ccccc3Cl)o2)cc1Cl (stereo not drawn) | 78%
Cc1ccc(CNC(=O)c2ccc3c(c2)CCN3S(=O)(=O)c2ccc(Br)cc2)cc1 | 80%
CCC(C)c1ccc(NC(=O)C2CCCN(c3ncccn3)C2)cc1 (stereo not drawn) | 81%
CCOC(=O)c1cc(-c2ccc(F)cc2)n(CCC(=O)Nc2ccccc2OC)c1C | 101%
O=C1CN(C(=O)COc2ccccc2)C(c2ccc(F)cc2)c2cc(Br)ccc2N1 (stereo not drawn) | 33% (active)

Compound | survival
Cc1cccc(C)c1Nc1c(-c2ccc(O)cc2)nc2sccn12 | 28% (active)
O=C(NCCN1CCOCC1)c1cnn2c(C(F)F)cc(-c3ccccc3)nc12 | 86%
CC1CCN(c2nc3ccc(C(=O)NCc4ccccc4)cc3s2)CC1 | 77%
CCCN(C(=O)Cc1nc(-c2ccc(OC)cc2)no1)c1ccccc1C | 85%
CCOc1ccc2nc(NC3=NCCC(=O)N3)nc(C)c2c1 | 80%
Cc1ccc(C)c(N2CCN(C(=O)c3ccc4[nH]c(C)c(C)c4c3)CC2)c1 | 80%
COc1ccc(CNC(=O)c2cc3ccccn3n2)cc1OC | 79%
COc1ccc(-n2c(SCC(=O)N3CCC(C)CC3)nc3c([nH]c4ccccc43)c2=O)cc1 | 70%
C#CCN1CCc2cc(OC)c(OC)cc2C1C (stereo not drawn) | 101%
Cc1ccc2c(CC(=O)Nc3c(C(=O)Nc4cccc(Cl)c4)oc4ccccc34)coc2c1C | 62%
CCN(CC)CCNC(=O)c1sc2nc3n(c(=O)c2c1C)CCCCC3 | 53%
Cc1ccc(Cn2c(C(C)NC(=O)c3ccccc3)nc3ccccc32)cc1 (stereo not drawn) | 90%
CCOC(=O)c1ccc(NC(=O)CSc2nc(C)c(Cc3ccccc3)c(=O)[nH]2)cc1 | 45% (active)
CCCn1c(=O)c2sccc2n2c(CCCC(=O)Nc3ccc(Oc4ccc(Cl)cc4)cc3)nnc12 | 98%
CCOc1ccc2nc(Cl)c(C3CC(c4ccc(OC)cc4)=NN3S(C)(=O)=O)cc2c1 (stereo not drawn) | 127%
CC(C)Nc1ccc(-c2nc(-c3ccncc3)no2)cc1[N+](=O)[O-] | 79%
COc1ccc(-c2nc(SCC(=O)NC3CCCC3)c(-c3ccc(OC)cc3)[nH]2)cc1 | 71%
CC1(c2ccc(Cl)cc2Cl)OCC(Cn2cncn2)O1 (stereo not drawn) | 83%
CCC(C)NC(=O)Cn1c(=O)ccc2cc(S(=O)(=O)N3CCCC3)ccc21 (stereo not drawn) | 37% (active)
Cn1cc(C(=O)O)c(=O)c2ccccc21 | 80%
Cc1cc(C)c2sc(NC(=O)c3ccc(S(=O)(=O)N4CCCC4)cc3)nc2c1 | 37% (active)
Cc1ccccc1Cn1c(=O)n(Cc2ccc3c(c2)OCO3)c(=O)c2oc3ccccc3c21 | 110%
O=C(Nc1cccc(C(F)(F)F)c1)c1cc2nc(-c3ccccc3)cc(C(F)(F)F)n2n1 | 60%
Cc1cccc(C(=O)Nc2ccc(OCc3cc(=O)n4ccc(C)cc4n3)cc2)c1 | 81%
Cc1nnc(N(C)C(=O)CNC(=O)c2ccccc2)s1 | 75%
CN(C)CCN(Cc1ccco1)C(=O)c1cc2c(s1)-c1ccccc1OC2 | 69%

Compound | survival
Cc1cccn2c(=O)cc(CSc3nnc(NC(=O)COc4ccc(F)cc4)s3)nc12 | -2% (active)
COc1cc(S(=O)(=O)NCCc2c(C)[nH]c3ccccc23)c(C)cc1C | 56%
OCc1nc2ccccc2n1Cc1c(F)cccc1Cl | 99%
CCOc1ccccc1NC(=O)N1CCCC(c2nc3c(nnn3Cc3ccc(C)cc3)c(=O)[nH]2)C1 (stereo not drawn) | 82%
COC(=O)c1c(NC(=O)C2c3ccccc3Oc3ccccc32)sc2c1CCC(C)C2 (stereo not drawn) | 56%
CCN1C(=O)C(Cc2nc3ccccc3c(=O)n2-c2cccc(C)c2)c2ccccc21 (stereo not drawn) | 50%
COc1ccc(N2CCN(C(c3ccccc3)c3nnc(-c4ccccc4Cl)o3)CC2)cc1 (stereo not drawn) | 49%
CCCCN(C)C(=O)Cn1cnc2sc(C)c(S(=O)(=O)N3CCN(c4ccccc4OC)CC3)c2c1=O | 70%
CCOC(=O)C1=C(CN2CCN(c3ccc(C)cc3C)CC2)NC(=O)NC1c1ccc(OC)cc1 (stereo not drawn) | 97%
O=C(CCC1N=C2c3ccccc3N=C(SCc3cccc(Cl)c3)N2C1=O)N1CCN(c2ccccc2)CC1 (stereo not drawn) | 47% (active)
C=CCc1c(C)[nH]c2c(OC)cccc2c1=S | 82%
COc1ccc(N=Nc2c(N)n[nH]c2N)cc1 | 1% (active)
Cc1nc2c(Cl)cc(Cl)cc2[nH]1 | 88%
Cc1ccccc1CSc1cn(CC(=O)N2CCCCCC2)c2ccccc12 | 68%
Cc1ccc(-n2c3nc(=O)[nH]c(=O)c-3cc3c(C)nn(-c4ccccc4)c32)cc1Cl | 85%
Cc1cc2nn(-c3ccc(F)cc3)nc2cc1NC(=O)c1cccc2ccccc12 | 68%
CCOC(=O)c1c(S(=O)(=O)NCC(=O)N2CCN(c3cc(C)ccc3C)CC2)c(C)n(C)c1C | 71%
Cc1nn(-c2ccccc2)c2c1N(CC(=O)N1CCN(c3ccc(F)cc3)CC1)C(=O)CS2 | 81%
Cc1ccc(-n2nc3ccc(NC(=O)COc4ccccc4C)cc3n2)cc1 | 72%
COc1ccccc1CNC(=O)c1ccc2c(c1)N(Cc1cccc(Cl)c1)C(=O)c1ccccc1S2(=O)=O | 37% (active)
CCN(CC)c1ccc(-n2nc3cc(C)c(NC(=O)c4ccccc4F)cc3n2)cc1 | 56% (active)
COc1ccc2c(c1)CCc1sc(NC(=O)c3ccc(Cl)cc3)nc1-2 | 31% (active)
CCOc1ccc(CNC(=O)c2cnc3sc(N4CCC(C)CC4)nn3c2=O)cc1OC | 74%
O=C(Nc1nnc(S(=O)(=O)N2CCN(c3ccc(F)cc3)CC2)s1)c1ccc(Cl)cc1 | 57%
CCOc1ccccc1NC(=O)CCc1nc(-c2cccc(C)c2)no1 | 73%
CCn1c(C(=O)NCCc2ccc(S(N)(=O)=O)cc2)cc2sc(Cl)cc21 | 71%

Compound | survival
O=C(Nc1ccc(Cl)c(-c2nc3cc(Cl)ccc3o2)c1)c1cc([N+](=O)[O-])ccc1N1CCOCC1 | 111%
Cc1ccc(CNC(=O)CCCn2c(=O)c3ccccc3n(CC(=O)Nc3ccc(C)c(C)c3)c2=O)cc1 | 78%
CCOC(=O)c1ccc(N2C(=O)c3n[nH]c(C)c3C2c2ccc(CC)cc2)cc1 (stereo not drawn) | 78%
Cc1ccccc1NC(=O)CN1CCCC1 | 70%
CCOc1ccc(NC(=O)CC2C(=O)OCCN2CC)cc1 (stereo not drawn) | 56%
COc1cccc(OCCSc2nc3ccccc3n2CC(=O)N2CCCCC2)c1 | 42% (active)
CC1=C(C(=O)Nc2ccc(F)cc2F)C2(CCCCCC2)OC1=O | 83%
CCN1CCN(C(=O)c2cnn(-c3ccc(F)cc3)c2-n2cccc2)CC1 | 135%
Cc1ccc2nc(-c3ccc(F)cc3)c(NC(C)(C)CC(C)(C)C)n2c1 | 12% (active)
Cc1cc(N2CCN(c3cc(Cl)ccc3C)CC2)n2nc(-c3ccccc3)nc2n1 | 77%
O=C(CSc1nc2nccnc2c(=O)n1CCc1c[nH]c2ccccc12)Nc1ccc(F)cc1 | 29% (active)
COc1ccc(NC(=O)CN2C(=O)CCc3cc(S(=O)(=O)N4CCOCC4)ccc32)c(OC)c1 | 80%
CN1CCN(CCNC(=O)c2cnn(-c3ccc(Cl)cc3)c2C2CCN(C(=O)OC(C)(C)C)CC2)CC1 | 69%
CCN1C(=O)c2ccccc2S(=O)(=O)c2ccc(C(=O)NCc3ccc(F)cc3)cc21 | 59%
COc1ccc2oc(=O)c(C(=O)Nc3ccc(O)cc3)cc2c1 | 98%
COC(=O)c1ccccc1NC(=O)c1ccc(COc2cc(C)cc(C)c2)o1 | 40%
COc1ccc(OCC(=O)N(Cc2ccc(C)o2)C2CCS(=O)(=O)C2)cc1 (stereo not drawn) | 85%
Cc1cc(O)c(C(=O)c2cnc3c(c2)COc2ccccc2-3)cc1Cl | 76%
CCn1c(SCC(=O)Nc2cc(Cl)ccc2OC)nc2c([nH]c3ccccc32)c1=O | 101%
Cc1ccc(CNc2cc(C)nc3nc(-c4cccc(C)c4)nn23)cc1 | 124%
COc1ccc(NC(=O)Cc2ccc(NC(=O)N3CCCCc4ccccc43)cc2)c(OC)c1 | 47% (active)
COc1cccc(NC(=O)C(Cc2ccccc2)NS(=O)(=O)c2ccc3c(c2)c(=O)n(C)c(=O)n3C)c1 (stereo not drawn) | 79%
COc1ccc(-n2nc3cc(C)c(NC(=O)c4ccc(-c5ccc(Cl)cc5)o4)cc3n2)cc1 | 45%
COc1ccc(CNC(=O)C2(c3cccs3)CCOCC2)cc1 | 72%
Cc1ccc(-c2nc(N3CCN(c4ccccc4Cl)CC3)c3ccccc3n2)cc1 | 52%
